From PubChem BioAssay (NCI)
Compounds without any hit were thinned out: in the full panel of roughly 79,000, 15% have a hit. Rule as the data show it: active = growth inhibition above about 70%; inactive = the rest.

Legend:
[1] = NCI Yeast Anticancer Drug Screen. Data for the rad50 strain (AID 155);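 also: 0% = growth of vehicle-only cultures of the same strain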; conditions: S. cerevisiae rad50 strain growth inhibition; at 50.0 µM; active compounds read high
Outline: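 Genetically altered yeast (DNA repair pathway); compound treatment; growth inhibition vs vehicle ctrl.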

[2] = NCI Yeast Anticancer Drug Screen. Data for the mec2-1 strain (AID 157); conditions: S. cerevisiae mec2-1 strain, at 50.0 µM, active compounds read high
Outline: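 Using mec2-1 yeast: add compound, measure growth, express inhibition versus vehicle-treated cultures.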

[3] = NCI Yeast Anticancer Drug Screen. Data for the sgs1 mgt1 strain (AID 161);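 also: 0% = growth of cultures given vehicle only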; conditions: S. cerevisiae sgs1 mgt1 strain, at 50.0 µM, active compounds read high
Outline: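 Yeast cells carrying a defined DNA-repair defect were exposed to test compounds. Growth inhibition was measured relative to vehicle-treated controls.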

[4] = NCI Yeast Anticancer Drug Screen. Data for the cln2 rad14 strain (AID 165);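 also: 0% = growth equal to vehicle treated cultures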; conditions: S. cerevisiae cln2 rad14 strain, at 50.0 µM, active compounds read high
Outline: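 Yeast strain cln2 rad14, bearing defects in cell cycle control and DNA repair, serves as the test system; values reflect growth inhibition compared with vehicle.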

[5] = NCI Yeast Anticancer Drug Screen. Data for the bub3 strain (AID 167); conditions: S. cerevisiae bub3 mutant strain, at 50.0 µM, active compounds read high
Outline: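 Yeast carrying a defined mutation is treated with each compound, and growth is compared with that of vehicle-exposed cells to give inhibition.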

[6] = NCI Yeast Anticancer Drug Screen. Data for the mlh1 rad18 strain (AID 175); conditions: S. cerevisiae mlh1 rad18 strain growth inhibition; at 50.0 µM; active compounds read high
Outline: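 Steps: expose repair-defective yeast to compound; measure growth; express inhibition against vehicle-treated controls.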

Measured: growth inhibition

COC(=O)C1(CCSc2ccccc2)CCCC1=O (stereo not drawn)
inactive: [1] 29.3% | [2] -33% | [3] 14.8% | [4] 5.05% | [5] 27% | [6] 6.65%

O=c1[nH]c2c(c(=O)[nH]1)SSC2
inactive: [1] -24.4% | [2] -12.8% | [3] -39.4% | [4] -7.7% | [5] -28.4% | [6] -10.1%

C/C=C\c1ccc(OCCOC(C)=O)c(OC)c1
inactive: [1] 12% | [2] -13.6% | [3] -3.4% | [4] -28.2% | [5] -9.95% | [6] -15.8%

c1ccc2cc(B(c3cccc4ccccc34)c3cccc4ccccc34)ccc2c1
inactive: [1] 14% | [2] -8.75% | [3] -8.4% | [4] -25.6% | [5] -2.25% | [6] -23.9%

C=CCSc1nc2c(=O)[nH]cnc2n1C1OC(CO)C(O)C1O (stereo not drawn)
inactive: [1] -7.35% | [2] 4% | [3] -3.1% | [4] -0.35% | [5] -8.1% | [6] -12.7%

CCCN(CCC)S(=O)(=O)c1ccc(NC(=O)OC2CCCCC2)cc1
inactive: [1] 37.1% | [2] 2.25% | [3] 23.6% | [4] 13.1% | [5] -4.7% | [6] 17.9%

N/C(CC/C(N)=N\O)=N\O
inactive: [1] -1.95% | [2] -15.8% | [3] -11.2% | [4] -4.9% | [5] 1.1% | [6] -1.7%

C/C(=C\c1ccccc1)C(=O)c1c(C)cc(C)cc1C
inactive: [1] 26.9% | [2] -2.9% | [3] 11.1% | [4] -0.2% | [5] -5.45% | [6] -11.8%

Cc1ccc(S(=O)(=O)/C=C\S(=O)(=O)c2ccc(C)cc2)cc1
inactive: [1] -7.35% | [2] -3.15% | [3] 5.15% | [4] -28.4% | [5] 3.15% | [6] 2.7%

COc1ccc(NC(=O)Nc2ccc(Br)cc2)cc1
inactive: [1] -9.55% | [2] 5.7% | [3] -0.15% | [4] -34% | [5] -4.6% | [6] -15.2%

O=c1c2ccccc2c2nccn2c2ccccc12
inactive: [1] 13.8% | [2] 3% | [3] 19.1% | [4] -9.1% | [5] -0.3% | [6] -5.25%

COc1ccc(N2N=NCC2c2ccccc2[N+](=O)[O-])cc1 (stereo not drawn)
inactive: [1] -10.6% | [2] -11.9% | [3] 14.2% | [4] -37.4% | [5] 13.6% | [6] 20.4%

Cn1c(=O)c2[nH]c(/N=N/N3CCN(CCO)CC3)nc2n(C)c1=O
inactive: [1] 20.1% | [2] -14.8% | [3] 6.95% | [4] -34% | [5] -45.6% | [6] 9.35%

O=C(Cc1ccccc1)OCC(=O)c1ccc(-c2ccccc2)cc1
inactive: [1] -1.05% | [2] 15.1% | [3] 0.9% | [4] 39.8% | [5] 19.1% | [6] -5.15%

COCc1cc(=O)c(OC)cn1CCO
inactive: [1] -40.5% | [2] -17.9% | [3] -25.9% | [4] -63.1% | [5] 0% | [6] -5.2%

C=C(Cl)CSc1ncnc2nc[nH]c12
inactive: [1] 34.5% | [2] 22.9% | [3] 18.2% | [4] 8.05% | [5] 30.6% | [6] 36.4%

Cc1sc2nc3n(c(=O)c2c1C)N=C(c1ccc(Cl)cc1)CS3
inactive: [1] 6.6% | [2] -11.2% | [3] -6.65% | [4] 9.2% | [5] -0.8% | [6] -16.2%

OC1C/C=C/CCCCC1 (stereo not drawn)
inactive: [1] -11% | [2] -5.75% | [3] -3.55% | [4] 1.95% | [5] 3.3% | [6] -4.4%

CC#CCCCC1(C)CCNC1=S (stereo not drawn)
inactive: [1] 13.8% | [2] 10.2% | [3] 30.5% | [4] 21.9% | [5] 0.8% | [6] 24.6%

C=C1C(=O)C[C@@H]2CC(C)(C)C[C@]12CC(=O)O
inactive: [1] -11.1% | [2] -41.5% | [3] -1.65% | [4] -7.05% | [5] -9.15% | [6] -17.1%

Cc1nn2c(c1C#N)NNc1c-2sc(=N)nnc1=O
inactive: [1] -1.6% | [2] 0.5% | [3] 13.5% | [4] -4.4% | [5] -9.4% | [6] 15.6%

O=C(O)CCNc1cccs1
inactive: [1] -19.6% | [2] -1.75% | [3] -26.5% | [4] -63.8% | [5] -4.85% | [6] -19.9%

N#CCCN(N)S(=O)(=O)c1ccccc1
inactive: [1] 3.7% | [2] 7.65% | [3] 0% | [4] -34.7% | [5] 2.85% | [6] -0.2%

CCOc1c(N=Nc2ccc(Cl)cc2Cl)c(C)nn1C(N)=S
inactive: [1] -16.2% | [2] 0.15% | [3] 11.1% | [4] -43.8% | [5] -24.2% | [6] 17.5%

N#CCCCCCCCCCCC(=O)O
inactive: [1] -24.6% | [2] -55.9% | [3] 1.95% | [4] 1.45% | [5] -59.4% | [6] -10.2%

CNC(=O)OCc1c(C)oc(-c2ccc(Cl)c(Cl)c2)c1COC(=O)NC
inactive: [1] 47.5% | [2] -7.15% | [3] 34.5% | [4] 24.1% | [5] 12.3% | [6] 14.4%

Cn1c2ccccc2c(=S)c2c(O)cc3c(c21)C=CC(C)(C)O3
inactive: [1] 28.8% | [2] 6.3% | [3] -0.7% | [4] 22.9% | [5] 9.85% | [6] 21.6%

Nc1cc(=O)n(C2OC(CO)C(O)C2O)cn1 (stereo not drawn)
inactive: [1] 6.85% | [2] -8.35% | [3] -0.3% | [4] -39.4% | [5] -19.4% | [6] 8.05%

CCCCN(CCO)CC(O)Cn1cnc2c(N)ncnc21 (stereo not drawn)
inactive: [1] 17.4% | [2] 13.9% | [3] 8.85% | [4] 0.7% | [5] -5.65% | [6] 21.3%

COC1C(/C=[N+](\C)[O-])OC2OC(C)(C)OC21 (stereo not drawn)
inactive: [1] 10.2% | [2] -9.5% | [3] -12.8% | [4] -26.1% | [5] 17.6% | [6] 12.8%

[CH3][Ge]([Cl])([c]1ccccc1)[c]1cccc2ccccc12 (stereo not drawn)
inactive: [1] 25.2% | [2] 12.4% | [3] 10.8% | [4] 10.2% | [5] -0.15% | [6] 7.5%

Cc1ccc(Cl)c(NC(=O)C(=O)C(C(=O)c2ccncc2)C2OC(=O)c3ccccc32)c1 (stereo not drawn)
inactive: [1] -14.6% | [2] -26.1% | [3] -37.1% | [4] 6.45% | [5] -5.85% | [6] -17.9%

CC1(C)OC2OC(CNC(=O)c3ccccc3)C(O)C2O1 (stereo not drawn)
inactive: [1] -9.05% | [2] -4.4% | [3] 3.05% | [4] -3.1% | [5] -10.3% | [6] -18.8%

O=C(Nc1ccc(Cl)cc1)OCCSc1nc2ccccc2s1
inactive: [1] -6.05% | [2] -30.1% | [3] 21.5% | [4] 9.35% | [5] 4.55% | [6] -3.9%

O=C1CCc2cc3c(cc21)CC1(Cc2cc4c(cc2C1)CCCC4)C3
inactive: [1] -28.4% | [2] -8.8% | [3] -22.2% | [4] -18.1% | [5] 17.2% | [6] -20.3%

CCOC/C(=N\NC(N)=O)c1ccccc1
inactive: [1] -16.8% | [2] -22.2% | [3] -22.9% | [4] -1.85% | [5] 9.3% | [6] -20.3%

CCOC(CCl)(NC(C)=O)C(=O)OC (stereo not drawn)
inactive: [1] -0.5% | [2] -9.7% | [3] -9.55% | [4] -8.75% | [5] 4.3% | [6] -8.1%

CC(=O)Nc1cccc(F)c1
inactive: [1] -35.1% | [2] 1.1% | [3] -25.4% | [4] -22.2% | [5] -13.8% | [6] -38.1%

BrC1C2CC/C=C\CCC12 (stereo not drawn)
inactive: [1] 43.9% | [2] 22.7% | [3] 10.9% | [4] 11.6% | [5] 18% | [6] 13.9%

COC(C)CCOC(=O)c1ccc(C(C)C)cc1 (stereo not drawn)
inactive: [1] 6.45% | [2] 8% | [3] 10.2% | [4] -21.7% | [5] 8.75% | [6] 1.65%

CC(=O)OC1(C(=O)OCC2CCCO2)CCCC1 (stereo not drawn)
inactive: [1] -9.6% | [2] 5.4% | [3] -3.5% | [4] -9.8% | [5] 25.8% | [6] 6.9%

O=S(O)CCCSSSCCCS(=O)O
inactive: [1] 26.1% | [2] 20.9% | [3] 45.5% | [4] 37% | [5] 20% | [6] 38.6%

NS(=O)(=O)c1ccccc1
inactive: [1] 25.2% | [2] 18.9% | [3] 7.95% | [4] -28.4% | [5] 12.4% | [6] 15.4%
